Measurements published in PubChem BioAssay AID1851 (National Center for Advancing Translational Sciences (NCATS), 2009).
Screen size: about 16,000 compounds; about 5,700 (36%) were called active. Inconclusive results (about 24%) are left out. Calls come from the whole dose curve; as a rule, active = well fitted curve in the direction sought with a large enough effect; inconclusive = small, poorly fitted or top-dose-only effect, or effect the other way; inactive = no such curve, though single readings can be large or run the other way. This is one part of the list.

molecular target: Cytochrome P450 1A2 (Homo sapiens) (UniProt P05177); assay: Cytochrome panel assay with activity outcomes; details: recombinant CYP, pro-luciferin dealkylation, luminescence, p450-cyp1a2; series mostly up to 57.1 µM
Sequence (P05177 whole entry, looked up): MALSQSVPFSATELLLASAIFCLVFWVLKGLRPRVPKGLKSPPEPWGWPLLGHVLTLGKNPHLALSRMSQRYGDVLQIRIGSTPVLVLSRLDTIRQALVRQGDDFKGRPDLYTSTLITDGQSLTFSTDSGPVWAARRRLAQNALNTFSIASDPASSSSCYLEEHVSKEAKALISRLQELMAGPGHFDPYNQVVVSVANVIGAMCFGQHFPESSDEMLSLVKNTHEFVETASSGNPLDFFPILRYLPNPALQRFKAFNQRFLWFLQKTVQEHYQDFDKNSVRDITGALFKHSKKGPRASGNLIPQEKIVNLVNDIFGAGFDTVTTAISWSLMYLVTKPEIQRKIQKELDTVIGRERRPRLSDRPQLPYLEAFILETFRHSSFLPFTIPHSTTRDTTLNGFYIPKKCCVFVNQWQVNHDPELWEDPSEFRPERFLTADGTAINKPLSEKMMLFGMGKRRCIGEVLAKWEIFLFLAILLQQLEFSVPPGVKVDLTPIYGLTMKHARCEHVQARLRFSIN
% is set by controls: 0 for no effect and ±100 for the full control effect.

| Structure (SMILES) | AC50 | activity, negative = inhibition |
| --- | --- | --- |
| CC(=O)N1CCC[C@@]2(CCN(c3ncccn3)C2)C1 | inactive |  |
| COc1ccccc1-c1nnc(NC(C)=O)s1 | 1.26 µM (active) |  |
| COc1ncc2nc(-c3cccs3)c(=O)n(-c3ccccc3)c2n1 | 2 µM (active) |  |
| CCc1c(C)sc(NC(=O)OC)c1C(N)=O | 8.91 µM (active) |  |
| COc1cccc(Nc2ncc3nc(-c4ccccc4)c(=O)n(C)c3n2)c1 | 3.16 µM (active) |  |
| OCCN(Cc1ccccc1)Cc1cccc(Cl)c1Cl | 5.62 µM (active) |  |
| Cc1cccc(CNc2ncnc3ccc(-c4c(C)noc4C)cc23)c1 | 5.01 µM (active) |  |
| N#CCCn1c(=O)c(-c2cccs2)nc2cnc(Nc3ccccc3)nc21 | 5.01 µM (active) |  |
| Cc1ccc(NC(=S)N2CCN(C(=O)C3CCCO3)CC2)c(C)c1 (centres undefined) | inactive |  |
| Cc1sc(NC(=O)c2ccco2)c(C(c2cccnc2)N2CCN(C)CC2)c1C (centres undefined) | inactive |  |
| CCOC(=O)N/N=C1/C[C@@H](O)[C@@H](O)[C@@H]2[C@@H]3C(=O)N([C@@H](C)c4ccccc4)C(=O)[C@H]3CC[C@H]12 |  | 7.27% [at 11.4 µM] (inactive) |
| COC(=O)C/C=C\[C@@H](C)[C@@H](/C=N\OC[C@@H](O)COCc1ccco1)OC |  | -1.53% [at 11.4 µM] (inactive) |
| COc1ccc2nc3c(c([Si](C)(C)C(C)(C)C)c2c1)Cn1c-3cccc1=O | 0.794 µM (active) |  |
| CC[C@H](Cc1c(I)cc(I)c(N)c1I)C(=O)O | 12.6 µM (active) |  |
| O=S(=O)(O)c1ccc(-c2nnc(-c3ccccn3)nc2-c2ccc(S(=O)(=O)O)o2)o1 |  | -8.46% [at 11.4 µM] (inactive) |
| C[C@@H]1/C=C\CC(=O)OC[C@H]2O[C@@H](C=C[C@@H]2O)[C@H](C)/C=C\CC(=O)OC1 |  | -3.64% [at 11.4 µM] (inactive) |
| COc1cc([C@H](O)C(=O)O)ccc1O | inactive |  |
| Cc1ccc(OCCCC(=O)Nc2ccccc2C(F)(F)F)cc1 | 4.47 µM (active) |  |
| COc1cc(/C=N/O)cc(Br)c1OCc1cccc(Cl)c1 | 0.631 µM (active) |  |
| CSC1=C(C#N)C(c2ccccc2Cl)C2=C(N1)c1ccccc1C2=O (centres undefined) | 0.708 µM (active) |  |
| O=c1c(C=Nc2ccc(Oc3ccccc3)cc2)c[nH]n1-c1cccc(Cl)n1 | inactive |  |
| Cc1ccccc1-c1cc(-c2ccccc2O)on1 | 2.51 µM (active) |  |

| Structure (SMILES) | AC50 | activity, negative = inhibition |
| --- | --- | --- |
| COCCCNC(=O)CCC(=O)Nc1ccc2nc(N3CCOCC3)cc(C)c2c1 | inactive |  |
| Fc1ccc(CN(C2=NCCN2)c2c(Cl)cccc2Cl)cc1 | inactive |  |
| COc1ccc(NC(=O)N2CC3(CCN(C(C)=O)CC3)C2)cc1 | inactive |  |
| CC#CCCCC(=O)Nc1cc(OC)nc(OC)n1 | 0.355 µM (active) |  |
| CC1CN(C(=O)CN2C(=O)NC3(CCCCCC3)C2=O)CC(C)O1 (centres undefined) | inactive |  |
| O=C1c2ccccc2C(=O)N1CCCCN(C(=O)c1cccc([N+](=O)[O-])c1)c1ccc(Cl)cc1 | inactive |  |
| CC(=O)N1CCC[C@@]2(CCN(c3ccncc3)C2)C1 | inactive |  |
| O=C1C(O)=C(O)C(=O)C(O)=C1O |  | -3.27% [at 25.6 µM] (inactive) |
| Cc1ccc(N(Cc2ccccc2)Cc2ccccc2)cc1 |  | -24.2% [at 2.29 µM] (inactive) |
| Cc1ccc(S(=O)(=O)N2CCC(C(=O)NCc3cccnc3)CC2)cc1 | inactive |  |
| O=[N+]([O-])c1ccc(/C=N/n2c(COc3ccccc3)n[nH]c2=S)cc1 | 2.82 µM (active) |  |
| c1ccc2c(-c3c[nH]c4ccccc34)c3ccccc3nc2c1 | 3.16 µM (active) |  |
| CC(Oc1ccc(Cl)cc1)c1ccnn1S(=O)(=O)c1ccccc1 (centres undefined) | 15.8 µM (active) |  |
| COc1ccc(CCN2CC34C=CC(O3)C(C(=O)NCc3ccccc3)C4C2=O)cc1OC (centres undefined) | inactive |  |
| Cc1ccc(C)c(NC(=O)C2(C)CC3c4ccccc4C2c2ccccc23)c1 (centres undefined) | inactive |  |
| Nc1cc(=O)[nH]c(SCC(=O)Nc2ccc(S(=O)(=O)N3CCOCC3)cc2)n1 | inactive |  |
| COc1ccc2c(c1)CCc1c(C(=O)N3CCCCCC3)noc1-2 | 6.31 µM (active) |  |
| COc1ccc(OC)c(S(=O)(=O)N2CCC(C(=O)NCCc3ccccc3)CC2)c1 | inactive |  |
| Cn1c(=O)c(-c2cc(F)cc(F)c2)nc2cnc(Oc3ccccc3)nc21 | 2 µM (active) |  |
| COC(=O)[C@H]1C[C@@H]1[C@H](NC(=O)Oc1ccc(F)cc1)c1ccccc1 | 1 µM (active) |  |
| Oc1cc(O)cc(/C=C\c2ccc(O)c(O)c2)c1 | 5.01 µM (active) |  |
| Cc1nnc(S(=O)(=O)c2ccc(N=Nc3c(N)nc(N)nc3N)cc2)s1 |  | -10.2% [at 2.29 µM] (inactive) |

| Structure (SMILES) | AC50 | activity, negative = inhibition |
| --- | --- | --- |
| CN(C)CCN1C(=O)C(O)=C(C(=O)c2cc3ccccc3o2)C1c1cccc(Br)c1 (centres undefined) | inactive |  |
| CS(=O)(=O)Nc1cccc(-c2cncnc2NCc2cccs2)c1 | 15.8 µM (active) |  |
| COC(=O)N1CCC2(CC1)CCN(c1cccc(-c3ccccc3)c1)CC2 | inactive |  |
| Cc1cccc(OCC(=O)N/N=C\C=C\c2ccc3c(c2)OCO3)c1C | 5.01 µM (active) |  |
| Clc1ccccc1-c1nc(NCc2cccnc2)c2ccccc2n1 | 0.631 µM (active) |  |
| N/C(=N\OC(=O)c1cc(-c2ccccc2)nc2ccccc12)c1ccc(Cl)cc1 | 11.2 µM (active) |  |
| CCn1c(Cc2ccccc2)nnc1SCC(=O)NC(C)(C)C | inactive |  |
| COc1ccc(Oc2ncc3nc(-c4cn(C)c5ccccc45)c(=O)n(C)c3n2)cc1 | inactive |  |
| CCc1c(C)nc(N)n2c(SCC(=O)Nc3ccccc3)nnc12 | inactive |  |
| O=C1O/C(=C\Br)CC[C@@H]1c1cccc2ccccc12 | inactive |  |
| O=C(CN1CCc2ccccc21)NC(=O)NCc1ccco1 | 6.31 µM (active) |  |
| CCOc1cc(-c2noc(N)c2C#N)cc(OCC)c1OCC | 0.141 µM (active) |  |
| Cc1ccccc1C(=O)N1CCN(c2ccc([N+](=O)[O-])c(N3CCOCC3)c2)CC1 | inactive |  |
| O=C(Nc1ccccc1)N1CCOCC1 | inactive |  |
| Cc1sc2ncn(CC(=O)NCCCC(=O)N3CCN(c4ncccn4)CC3)c(=O)c2c1C | inactive |  |
| CC1=NN(c2ccccc2)C(=O)/C1=C\N1CC(C)OC(C)C1 (centres undefined) | inactive |  |
| O=C1C[C@H](c2ccccc2)[C@@H](c2ccc(Br)cc2)O1 |  | -6.17% [at 11.4 µM] (inactive) |
| COc1cccc(Nc2ncc3nc(C)c(=O)n(-c4ccccc4)c3n2)c1 | 5.01 µM (active) |  |
| Cc1cc(N2CCN(C)CC2)n2nc(-c3ccc(Cl)cc3)nc2n1 |  | -14.3% [at 11.4 µM] (inactive) |
| C/C(C[n+]1ccccc1)=N\N=C(N)N |  | -9.68% [at 11.4 µM] (inactive) |
